From PubChem BioAssay
Hits are enriched below; roughly 9.2% of the tested compounds scored in any of these assays.
NPC1 prom act: activates the NPC1 promoter; AID 485313; Huh7 NPC1 promoter luciferase reporter, 24 h; Potency, µM (doses to about 9.22 µM), most hits filed as activators; hit rate 2.4% among 320,000; further: nearly all actives have a fitted effect of over 60% in size
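Stably transfected Huh7 (NPC1 promoter→luciferase), 1500 cells/well in Opti-MEM + 10% FBS, 2 h settle, then compound 24 h at 37 °C. Luminescence after 10 min with Amplite reagent.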
SMN2 splice enh: enhancers of SMN2 splice variant expression. Potency, µM (series often up to 46.1 µM), hits mostly activators. hit rate 2.8% among 210,000. HEK293 SMN2-luciferase splicing reporter, luminescence, 30-36 h; further: nearly all actives have a fitted effect of over 55% in size
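HEK293 cells carry an SMN2 minigene-luciferase reporter in which exon 7 inclusion puts luciferase in frame. Cells were seeded at 2000 cells/well, attached for 10-12 hours, then exposed to compounds for 30-36 hours at 37C before ONE-Glo luminescence.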
ELG1 DNA repair: ELG1-dependent DNA repair inhibition; hit rate 2.3% among 330,000; HEK293T ELG1-luciferase reporter, luminescence, 16 h; DNA damage induced by 5-fluorouridine; Potency, µM (series often up to 46.1 µM), most hits filed as inhibitors; further: nearly all actives have a fitted effect of over 55% in size
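Overnight (16 hr) co-exposure of 2,000 cells/well to 5-fluorouridine and compound at 37 °C preceded detection. Luciferase was quantified via ONE-Glo luminescence; loss of signal denotes inhibition.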
Rab9 promoter act: activators of Rab9 promoter; hit rate 2.8% among 320,000; Huh7 Rab9 promoter-luciferase reporter, luminescence, 24 h; Potency, µM (top dose mostly 9.22 µM), actives largely listed as activators; further: nearly all actives have a fitted effect of over 60% in size
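Luminescence from Amplite-detected luciferase (10 minutes, ambient) reports Rab9 promoter activation. Before that, stable Rab9-luciferase Huh7 cells (1500/well, reduced-serum OP-MEM I plus 10% FBS) were exposed to compound for 24 hours at 37C.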
FLuc modulator: firefly luciferase modulation, counter-screen for miR-21 project; P08659; purified FLuc, Km substrates, luminescence inhibition; Potency, µM (highest dose often 57.5 µM), most hits filed as inhibitors; hit rate 6.9% among 360,000; AID 588342; further: nearly all actives have a fitted effect of over 55% in size
Target sequence (P08659 whole entry, looked up): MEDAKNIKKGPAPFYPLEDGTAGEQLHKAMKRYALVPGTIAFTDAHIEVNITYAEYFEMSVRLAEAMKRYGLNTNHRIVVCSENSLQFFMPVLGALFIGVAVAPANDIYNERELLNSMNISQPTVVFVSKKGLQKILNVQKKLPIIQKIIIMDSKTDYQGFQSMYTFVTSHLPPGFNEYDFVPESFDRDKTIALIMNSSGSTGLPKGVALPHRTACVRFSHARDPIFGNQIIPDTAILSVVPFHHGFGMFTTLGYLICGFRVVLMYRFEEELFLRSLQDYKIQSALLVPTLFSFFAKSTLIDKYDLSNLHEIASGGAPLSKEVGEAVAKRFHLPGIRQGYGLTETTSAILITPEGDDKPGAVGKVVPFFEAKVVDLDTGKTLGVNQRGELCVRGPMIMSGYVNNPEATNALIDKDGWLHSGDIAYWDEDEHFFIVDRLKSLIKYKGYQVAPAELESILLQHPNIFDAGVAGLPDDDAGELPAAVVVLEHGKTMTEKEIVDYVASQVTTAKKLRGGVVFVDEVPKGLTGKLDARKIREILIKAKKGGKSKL
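Purified P. pyralis luciferase (10nM final) with 10uM D-luciferin and 10uM ATP (Km levels) in 50mM Tris acetate pH 7.5, 10mM Mg acetate, 0.01% Tween-20, 0.05% BSA; qHTS 6-point titration, ~60 µM downward; luminescence read.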
ELG1 genotox: inducers of genotoxicity in HEK293T ELG1-luciferase cells. HEK293T ELG1-luciferase reporter, luminescence, 16 h. Potency, µM (titrated, usually from 46 µM), usual class: activators. hit rate 1.3% among 330,000. AID 504466; further: nearly all actives have a fitted effect of over 60% in size
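HEK293T cells expressing luciferase-tagged ELG1 were exposed to compound or DMSO vehicle for 16 hr at 37 °C and 5% CO2. Luciferase activity was then measured with ONE-Glo after 30 min at room temperature.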
Numbers stand for hits; [ ] = remark or other dose. The call rests on the fitted dose curve; in most records, active means well fitted curve in the direction sought with a large enough effect; inconclusive means small, poorly fitted or top-dose-only effect, or another doubt; inactive means no such curve, though single readings can be large; an effect the other way counts as inactive or inconclusive.

What do the screens show for `Cc1ccc(CNC(=O)CCC2CCCN(Cc3cccc4ncccc34)C2)o1` (centres undefined)?
NPC1 prom act: inactive; ELG1 DNA repair: inactive; Rab9 promoter act: inactive; FLuc modulator: inactive; ELG1 genotox: inactive

Results for CN(C)S(=O)(=O)N1CCC(Oc2ccc(C(=O)NC3Cc4ccccc4C3)cc2)CC1 ?
NPC1 prom act: inactive; ELG1 DNA repair: inactive; Rab9 promoter act: inactive; FLuc modulator: inconclusive; ELG1 genotox: inactive

What do the screens show for `Cc1ccccc1NC(=O)CCC(=O)N/N=C/c1cc([N+](=O)[O-])ccc1O`?
NPC1 prom act: inactive; SMN2 splice enh: inactive; ELG1 DNA repair: inconclusive; Rab9 promoter act: inactive; FLuc modulator: inactive; ELG1 genotox: inactive

What do the screens show for `Cc1c(C(=O)Oc2ccc(-c3cnc4ccccc4n3)cc2)cccc1[N+](=O)[O-]`?
NPC1 prom act: inconclusive; SMN2 splice enh: inactive; ELG1 DNA repair: inconclusive; Rab9 promoter act: inconclusive; FLuc modulator: inconclusive; ELG1 genotox: inconclusive

How did Cc1ccc(-n2c(Cn3nc(C(F)F)cc3C(F)F)n[nH]c2=S)cc1 do in these assays?
NPC1 prom act: inactive; SMN2 splice enh: inactive; ELG1 DNA repair: inactive; Rab9 promoter act: inactive; FLuc modulator: inactive; ELG1 genotox: inactive

Results for Cc1ccc(CS(=O)(=O)Cc2ccc(C(=O)NC3CCCCCC3)o2)cc1 ?
NPC1 prom act: inactive; ELG1 DNA repair: 18.3µM; Rab9 promoter act: inactive; FLuc modulator: inactive; ELG1 genotox: inactive[9.26 µM]

What do the screens show for `CCN(CC)c1ccc(/C=N/N2CCOCC2)cc1`?
NPC1 prom act: 3.5µM; SMN2 splice enh: 22µM; ELG1 DNA repair: inconclusive; Rab9 promoter act: 3.2µM; FLuc modulator: 8.5µM; ELG1 genotox: 7.3µM

What do the screens show for `O=C(NC(=S)Nc1ccc(N2CCOCC2)c(Cl)c1)c1cccs1`?
NPC1 prom act: inconclusive; SMN2 splice enh: inactive; ELG1 DNA repair: inactive; Rab9 promoter act: inconclusive; FLuc modulator: 19µM; ELG1 genotox: inactive

What do the screens show for `S=C(Nc1ccccc1)c1nc2ccccc2s1`?
NPC1 prom act: inconclusive; SMN2 splice enh: 11µM; ELG1 DNA repair: inconclusive; Rab9 promoter act: 2.5µM; FLuc modulator: inconclusive; ELG1 genotox: inconclusive

What do the screens show for `CCOc1ccc(NC(C)=O)cc1`?
NPC1 prom act: inactive; SMN2 splice enh: inactive; ELG1 DNA repair: inactive; Rab9 promoter act: inactive; FLuc modulator: inactive; ELG1 genotox: inactive

How did CCc1ccc(O)c(-c2cc(C(=O)Nc3cccnc3)[nH]n2)c1 do in these assays?
NPC1 prom act: 1.58µM; ELG1 DNA repair: inconclusive; Rab9 promoter act: 2.24µM; FLuc modulator: 10.7µM; ELG1 genotox: inconclusive

Results for N#CCS(=O)(=O)c1ccccc1 ?
NPC1 prom act: inactive; ELG1 DNA repair: inactive; Rab9 promoter act: inactive; FLuc modulator: inactive; ELG1 genotox: inactive

How did Cc1ccc(OCCn2c(=O)sc3ccccc32)cc1 do in these assays?
NPC1 prom act: 3.55µM; SMN2 splice enh: 12.6µM; ELG1 DNA repair: inconclusive; Rab9 promoter act: inconclusive; FLuc modulator: 6.75µM; ELG1 genotox: inconclusive

How did COc1ccc(Nc2ncnc3c2cnn3-c2ccc(C)cc2)cc1Cl do in these assays?
FLuc modulator: 24µM

Results for Cc1cc(C)c2nc(N(CCCN(C)C)C(=O)C3=COCCO3)sc2c1 ?
NPC1 prom act: inactive; ELG1 DNA repair: inactive; Rab9 promoter act: inactive; FLuc modulator: inactive; ELG1 genotox: inactive

How did CCOC(=O)CC(C)(C)/C(C)=N/Nc1ccc([N+](=O)[O-])cc1[N+](=O)[O-] do in these assays?
NPC1 prom act: inactive; ELG1 DNA repair: inactive; Rab9 promoter act: inactive; FLuc modulator: inactive; ELG1 genotox: inactive

What do the screens show for `COc1ccc2[nH]c(=O)c(CN(Cc3cccs3)C(=S)NCC3CCCO3)cc2c1` (centres undefined)?
NPC1 prom act: inactive; ELG1 DNA repair: 23.1µM; Rab9 promoter act: inactive; FLuc modulator: inactive; ELG1 genotox: inactive

Results for CN(CC(=O)Nc1cccc(F)c1)C(=O)c1ccc(OCc2cn3ccccc3n2)cc1 ?
ELG1 DNA repair: inconclusive; ELG1 genotox: inactive

What do the screens show for `O=C(NCCCN1CCOCC1)c1cc(-c2ccc(O)cc2)on1`?
NPC1 prom act: inactive; SMN2 splice enh: inactive; ELG1 DNA repair: inconclusive; Rab9 promoter act: inactive; FLuc modulator: inactive; ELG1 genotox: inactive

How did CCOC(=O)Cn1c(=O)oc2cc(S(=O)(=O)N3CCN(c4cc(C)ccc4C)CC3)ccc21 do in these assays?
SMN2 splice enh: inactive; FLuc modulator: inactive

Results for COc1ccc(-c2cc(-c3nnc(COC(=O)c4ccncc4)o3)c3ccccc3n2)cc1OC ?
NPC1 prom act: inactive; SMN2 splice enh: inactive; ELG1 DNA repair: 18.3µM; Rab9 promoter act: inactive; FLuc modulator: inconclusive; ELG1 genotox: inactive

Results for CCOC(=O)CC(=O)CSc1nc2c(cc1C#N)CCCCC2 ?
NPC1 prom act: inactive; SMN2 splice enh: inconclusive; ELG1 DNA repair: inconclusive; Rab9 promoter act: inconclusive; FLuc modulator: 9.5µM; ELG1 genotox: 7.1µM

How did COc1ccc(NC(=O)O/N=C2/CCCc3ccc(OC)cc32)cc1 do in these assays?
NPC1 prom act: inactive; ELG1 DNA repair: inactive; Rab9 promoter act: inactive; FLuc modulator: inconclusive; ELG1 genotox: inactive

How did COc1cc(OC)c(N(C)S(=O)(=O)c2cccc(C(=O)NC3=NCCS3)c2)cc1Cl do in these assays?
NPC1 prom act: inactive; ELG1 DNA repair: 16µM; Rab9 promoter act: inactive; FLuc modulator: inactive; ELG1 genotox: inactive

Results for O=c1cc2oc3cc(O)c(O)cc3c(-c3ccccc3O)c-2cc1O ?
NPC1 prom act: inactive; ELG1 DNA repair: inconclusive; Rab9 promoter act: inactive; FLuc modulator: inconclusive; ELG1 genotox: inactive

How did COc1ccc(NC(=O)C(=O)NCCc2csc(-c3ccc(Cl)cc3)n2)cc1 do in these assays?
FLuc modulator: inactive

What do the screens show for `COc1cccc(C(=O)Nc2ccc3c(c2)CCCN3C(=O)c2cccs2)c1OC`?
NPC1 prom act: inactive; ELG1 DNA repair: inconclusive; Rab9 promoter act: inactive; FLuc modulator: 9.5µM; ELG1 genotox: inactive

Results for COc1ccc(NC(=O)c2ccccc2NS(=O)(=O)c2ccc(CNC(C)=O)cc2)c(OC)c1 ?
NPC1 prom act: inactive; ELG1 DNA repair: inactive; Rab9 promoter act: inactive; FLuc modulator: inconclusive; ELG1 genotox: inactive

How did COc1ccc(C(=O)CSc2nnc(CN3CCCCC3)n2-c2ccc(Cl)cc2)cc1OC do in these assays?
NPC1 prom act: inactive; SMN2 splice enh: inactive; ELG1 DNA repair: inconclusive; Rab9 promoter act: inactive; FLuc modulator: inactive; ELG1 genotox: inactive
